Our source for the remaining activity values is PubChem BioAssay.

The structures appear in SMILES notation. Values without a mark were called inactive. How the calls were made is not given here.

In the assay the test system is Aerobactin synthetase IucA (Klebsiella pneumoniae, hypervirulent). The experiment in a line: biochemical IucA inhibition screen of LOPAC library by absorbance (AID 1346212).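 Further: 100% = no compound wells and 0% = no enzyme wells.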 The settings on record: IucA enzyme assay, absorbance (OD) readout; active compounds read low;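 tested at 8 µM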.
With `COc1[nH]c2ccc(F)cc2c1C(=O)OCC1CCN(CCNS(C)(=O)=O)CC1`, the remaining activity (usually the signal under treatment as a percentage of the control signal) was 124%. The same measure for `CCN1C(=O)C=CC1=O`: 102%; for `C[C@H](Cc1ccccc1)Nc1ncnc2c1ncn2[C@@H]1O[C@H](CO)[C@H](O)C1O` (some centres undefined): 118%. For `CCCCS(=N)(=O)CC[C@H](N)C(=O)O` (some centres undefined) the value was 92.2%. Regarding `CNCCC(Oc1ccccc1OC)c1ccccc1` (centres undefined), the remaining activity is 104%. As for `CC[C@H](NC(=O)c1c(C)c(-c2ccccc2)nc2ccccc12)c1ccccc1`, the remaining activity is 114%. For `CC(COc1ccc(/C=C/c2ccccc2)cc1)[N+](C)(C)C` (centres undefined) the value was 104%; for `CC(C)(C=O)Cc1cc(C(C)(C)C)c(O)c(C(C)(C)C)c1`, 115%.

For the molecule `N=C(N)N1CCc2ccccc2C1`, the remaining activity is 106%. The same measure for `CCN1CCc2nc(N)oc2CC1`: 119%. The same measure for `C/C(=C\c1ccc(C(=O)O)cc1)c1ccc2c(c1)C(C)(C)CCC2(C)C`: 97.8%; for `NO`: 100%. For `NC1(C(=O)O)CCc2cc(C(=O)O)ccc21` (centres undefined) the value was 110%; for `O=C1Cc2c([nH]c3ccc(Br)cc23)-c2ccccc2N1`, 125%.

Regarding `CCCn1cnc2c1c(=O)n(CCCCC(C)=O)c(=O)n2C`, the remaining activity was 93.8%. For `CC(O)C(O)[C@H]1CNc2nc(N)[nH]c(=O)c2N1` (some centres undefined) the value was 102%; for `CCN(CC)C(=O)c1ccc(O)c(OC)c1`, 122%. `CCCCN1CCC(n2c(=O)[nH]c3ccccc32)CC1`: the remaining activity is 110%. The same measure for `C[C@@](Cc1ccc(O)c(O)c1)(NN)C(=O)O`: 81.8%.
